Experimental data as given in PubChem BioAssay.
Values joined by “and” are separate entries in the source; they are usually repeats but may differ in a detail not shown here. Equal values may be shown once.

What was measured:
[1] = tested on: Human papillomavirus type 1a protein E7 (residues 44-93); experiment: small molecules binding HPV E7 44-93 – biochemical, small-molecule microarray, residues 44-93, 635 nm fluorescence, primary screen (AID 1108); conditions: fluorescence 635 nm, higher = more signal;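 also: E7 fragment applied at 1 µg/mL in TBST for 1 h at 4 C; score combines spot fluorescence with its signal to noise ratio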
[2] = hepatitis C replication reporter changes, two-sided – Huh7 cells, luciferase reporter, HCV replication inhibitor project, primary screen (AID 1109); conditions: Huh7 HCV replicon luciferase reporter, 48 h; higher = more signal;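 also: huh7 hepatoma cells harbouring a luciferase neomycin HCV replicon reporter; luciferase luminescence as measure of HCV replicon replication; test concentration not given here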
[3] = target: Left-right determination factor 2 (Homo sapiens) (UniProt O00292); experiment: small molecules binding LEFTY2 protein – biochemical, small-molecule microarray, 635 nm fluorescence scan, primary screen (AID 1110); conditions: higher = more signal
Sequence of Left-right determination factor 2 (Homo sapiens) (O00292 whole entry, looked up): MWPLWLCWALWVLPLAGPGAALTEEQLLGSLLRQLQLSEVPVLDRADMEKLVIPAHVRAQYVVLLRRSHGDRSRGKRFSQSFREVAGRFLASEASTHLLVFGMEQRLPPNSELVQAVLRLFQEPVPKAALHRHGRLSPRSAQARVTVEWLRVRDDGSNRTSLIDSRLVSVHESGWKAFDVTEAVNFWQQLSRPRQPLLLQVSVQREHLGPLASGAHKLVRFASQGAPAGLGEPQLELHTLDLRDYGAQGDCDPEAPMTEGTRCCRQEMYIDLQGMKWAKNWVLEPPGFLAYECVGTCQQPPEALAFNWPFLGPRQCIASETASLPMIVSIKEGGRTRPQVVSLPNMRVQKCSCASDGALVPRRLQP

[4] = target: Calmodulin-1 (Homo sapiens) (UniProt P0DP23); experiment: small molecules binding calmodulin-1 with EGTA – biochemical, small-molecule microarray, Cy5-labelled CALM1, profiling panel (AID 1111); conditions: Cy5-CALM1 binding fluorescence, higher = more signal;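 also: labelled calmodulin applied in Tris saline Tween buffer holding calcium plus EGTA and DTT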
[5] = target: Calmodulin-1 (Homo sapiens) (UniProt P0DP23); experiment: small molecules binding Ca-loaded calmodulin-1 – biochemical, small-molecule microarray, Cy5-labelled CALM1, plus calcium, artefact control for SMM control-protein annotation, profiling panel (AID 1112); conditions: Cy5-CALM1 binding fluorescence, higher = more signal;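 also: score merges spot fluorescence with signal to noise from triplicate slides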
[6] = probe aWnt5a binding to arrayed compounds – biochemical, biotinylated probe, 635/667 nm fluorescence, primary screen (AID 1113); conditions: small-molecule microarray, higher = more signal;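 also: score merges 667 nm fluorescence intensity with signal-to-noise per printed feature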
[7] = probe aShh binding to arrayed compounds – biochemical, biotinylated probe, 635/667 nm fluorescence, primary screen (AID 1114); conditions: small-molecule microarray, higher = more signal;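 also: probe is biotin-labelled aShh protein from a stem cell growth factor screen; measures binding of labelled protein to compounds printed on the slide; score merges feature fluorescence at 667 nm with signal-to-noise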
[8] = probe aNog binding to arrayed compounds – biochemical, biotinylated probe, 635/667 nm fluorescence, primary screen (AID 1115); conditions: small-molecule microarray, higher = more signal;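 also: probe is biotinylated aNog protein used at 0.15 µg/mL for 1 h at 4 C; z-score combines 667 nm fluorescence of each spot with its signal to noise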
[9] = target: Torsin-1A-interacting protein 1 (Homo sapiens) (UniProt Q5JTV8); experiment: compound microarray binding of lysate hLAP1 – cell lysate, small-molecule microarray, COS7 lysate, 635/667 nm fluorescence, primary screen (AID 1116); conditions: 635 nm fluorescence, higher = more signal
Sequence of Torsin-1A-interacting protein 1 (Homo sapiens) (Q5JTV8 whole entry, looked up): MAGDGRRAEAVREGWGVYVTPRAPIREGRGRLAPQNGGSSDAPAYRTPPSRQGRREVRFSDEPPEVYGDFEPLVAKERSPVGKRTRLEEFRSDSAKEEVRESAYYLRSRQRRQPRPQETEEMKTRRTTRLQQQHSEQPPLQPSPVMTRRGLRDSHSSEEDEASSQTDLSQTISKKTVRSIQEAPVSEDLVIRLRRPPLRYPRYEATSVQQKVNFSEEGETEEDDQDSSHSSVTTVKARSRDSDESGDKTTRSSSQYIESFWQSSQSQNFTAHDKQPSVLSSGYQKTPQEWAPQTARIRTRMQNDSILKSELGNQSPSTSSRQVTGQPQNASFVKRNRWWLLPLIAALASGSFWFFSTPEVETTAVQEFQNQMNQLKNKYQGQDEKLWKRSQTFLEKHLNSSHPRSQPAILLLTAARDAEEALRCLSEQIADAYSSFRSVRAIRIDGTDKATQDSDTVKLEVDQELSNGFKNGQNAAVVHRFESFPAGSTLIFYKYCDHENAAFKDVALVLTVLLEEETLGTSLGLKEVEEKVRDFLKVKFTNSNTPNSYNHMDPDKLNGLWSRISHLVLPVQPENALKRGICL

[10] = target: Alpha-bungarotoxin (Bungarus multicinctus) (UniProt P60615); experiment: compounds binding labelled alpha-BTX control protein – biochemical, small-molecule microarray, Alexa647 label, 635/667 nm fluorescence, artefact control for SMM control protein annotation, profiling panel (AID 1117); conditions: alpha-BTX-A647 binding fluorescence, higher = more signal
Sequence of Alpha-bungarotoxin (Bungarus multicinctus) (P60615 whole entry, looked up): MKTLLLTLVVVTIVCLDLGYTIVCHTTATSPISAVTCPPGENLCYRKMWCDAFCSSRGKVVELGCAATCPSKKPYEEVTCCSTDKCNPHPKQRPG

SMILES | composite z-score [1] | z-score [2] | composite z-score [3] | composite z-score [4] | composite z-score [5] | composite z-score [6] | composite z-score [7] | composite z-score [8] | composite z-score [9] | composite z-score [10]
CCOC(=O)c1ccc(NC(=O)O[C@H]2[C@H](OC(=O)Nc3ccccc3)[C@H](OC(=O)Nc3ccccc3)[C@@H](OC)O[C@@H]2CO)cc1 | 1.2 and 1.34 | -3.29 and -3.49 | 0.899 and 0.291 | 2 and 2.1 | 0.0672 and 0.407 | 0.0438 and -0.0417 | 0.113 and 0.337 | 0.576 and 0.978 | 1.74 and 1.88 | 1.86 and 2.87
COC(=O)C1=C(C)N(Cc2ccccc2)C2=C3C(=O)N(c4ccccc4)C(=O)[C@@H]3[C@@](O)(C(=O)OC)C(=O)N2[C@@H]1c1ccccc1 | -0.996 and 0.49 | -0.0822 and -0.147 | 0.269 and 0.49 | -0.101 and -0.0398 | -0.65 and -0.381 | -0.124 and -0.0405 | 0.151 and 0.318 | 0.0954 and -0.43 | 0.792 and 1.32 | 0.231 and 1.87
C[C@@H]1CC[C@@H](C(=O)O)N[C@H]1c1ccc(-c2ccco2)cc1 | -1.68 | -0.305 | 0.88 | -0.547 | -1.3 | -0.096 | -0.299 | 0.0023 | 0.195 | 0.0848
CC(C)=CCCC(C)=CCON=C1C[C@@H](O)[C@@H](O)[C@@H]2[C@@H]3C(=O)N([C@@H](C)c4ccccc4)C(=O)[C@@H]3CC[C@H]12 | 0.893 | -0.745 | 0.773 | -0.282 | -0.782 | -0.0644 | 0.265 | -0.44 | 0.166 | 0.417
COc1ccc(COC(=O)NN=C2C[C@@H](O)[C@@H](O)[C@@H]3[C@@H]4C(=O)N(C(C)(C)C)C(=O)[C@@H]4CC[C@H]23)cc1 | 1.01 | -0.167 | 0.0311 | -0.0989 | -0.143 | -0.1 | 0.0469 | -0.242 | 0.677 | 0.7
C=CC[C@H](O)c1ccc(OCCO)cc1 | -0.664 and -3.44 | -0.921 and 0.924 | -0.774 and -0.827 | -1.14 and -0.814 | 0.237 and 0.234 | -0.176 and -0.139 | -0.221 and -0.288 | -0.0144 and 0.419 | -0.24 and -1.3 | 2.4 and -0.101
CC(C)N1CC=CC23O[C@@H]4C=CCCOC(=O)C4[C@H]2C(=O)N(C(C)CO)[C@@H]3C1=O (stereo not given in full) | 0.163 and -0.9 | 0.179 and -0.144 | -1.4 and -1.42 | -0.302 and -0.271 | 0.269 and 0.224 | -0.26 and -0.152 | -0.138 and 0.0305 | 0.111 and -0.0784 | 1.62 and 0.0015 | -0.712 and -1.74
COC(=O)CC=C[C@@H](C)[C@@H](CO)NS(=O)(=O)c1ccc(C)cc1 | -0.314 and 0.755 | -0.465 and -0.0825 | 0.632 and 0.966 | -0.442 and -0.343 | -1.01 and -0.837 | -0.0405 and -0.0994 | -0.522 and 0.111 | -0.0503 and 0.0287 | -0.145 and 0.808 | -0.309 and 0.0211
C[C@@H](ON=C1[C@H]2CCn3c(=O)n(-c4ccccc4)c(=O)n3[C@H]2[C@H](O)[C@@H]2O[C@H]12)c1cn([C@H](CO)Cc2ccccc2)nn1 | 0.46 | -3.71 | 0.605 | 0.0208 | -0.549 | -0.148 | -0.358 | -0.364 | -0.0609 | 0.24
C=C[C@H](OC)[C@@H](O)c1ccc(O)c(F)c1 | -1.18 and -1.38 | 0.156 and -0.114 | -2.27 and -2.63 | -1.27 and -0.866 | -0.625 and -0.713 | -0.244 and -0.356 | -0.262 and -0.282 | -0.173 and -0.8 | -0.753 and -1.81 | -1.36 and -0.191
C=CCN(CCCC)C(=O)C1N(c2c(Cl)cccc2CO)C(=O)C2C(C(=O)O)C3C=CC21O3 (stereo not given) | -1.84 and 0.389 | -0.325 and -0.567 | -3.23 and -2.18 | -0.623 and -0.783 | 0.713 and -0.0889 | -0.144 and -0.0894 | 0.151 and -0.279 | 0.0107 and 0.242 | -0.529 and -0.927 | -0.406 and -1.31
C=CCN(CCCC)C(=O)C(c1cccs1)N(C(=O)/C=C\C(=O)O)c1c(Cl)cccc1CO (stereo not given) | -1.23 and -1.01 | -0.765 and -0.992 | -3.75 and -3.83 | -0.731 and -0.883 | 0.215 and 0.584 | -0.328 and -0.303 | -0.0769 and -0.221 | -0.0173 and -0.0409 | -1.53 and -1.41 | -1.09 and -1.15
CO[C@@H]1COC(=O)[C@H](Cc2ccccc2)NC(=O)CC=C[C@@H](C)[C@H](OC)COC(=O)[C@@H](C)NC(=O)CC=C[C@H]1C | 0.946 and 0.026 | -0.198 and 0.903 | 0.79 and 0.972 | -0.913 and -0.79 | -1.89 and -1.85 | -0.1 and -0.22 | -0.362 and -0.102 | -0.201 and -0.278 | 0.596 and -0.19 | -0.527 and -0.862
CCN1C(=O)[C@H]2[C@H]3[C@H](O)[C@H](O)CC(=NOC)[C@@H]3CC[C@H]2C1=O | -0.524 | 0.964 | 0.256 | -0.472 | -0.266 | -0.147 | 0.13 | -0.122 | 0.262 | 0.178
COC(=O)C1=C(C)N(Cc2ccccc2)[C@]23O[C@](C(=O)OC)(C(=O)N2[C@@H]1c1ccccc1)[C@H]1C(=O)N(c2ccccc2)C(=O)[C@H]13 | -0.167 and 0.131 | -0.716 and -0.479 | 0.688 and 0.613 | 0.361 and -0.212 | -0.298 and -0.362 | -0.197 and -0.0882 | -0.304 and -0.0066 | -0.341 and 0.0299 | -0.233 and 0.633 | 1.34 and 1.08
CC(C)OC(=O)C=C1C[C@@H](c2cccc(C(F)(F)F)c2)O[C@@H](c2cccc(C(F)(F)F)c2)O1 | 1.34 and 0.979 | -1.55 and -2.35 | -0.906 and -0.656 | 1.21 and 0.297 | 0.831 and 0.224 | 0.0433 and -0.218 | 0.04 and -0.162 | 0.509 and 0.655 | 1.03 and 0.0622 | 0.613 and 0.269
C=CCN(CCCCC)C(=O)C1N(c2c(Cl)cccc2CO)C(=O)C2C(C(=O)O)C3C=CC21O3 (stereo not given) | -0.495 and -1.04 | -1.62 and -0.992 | -1.3 and -3.32 | -0.522 and -1.03 | 0.639 and 0.545 | -0.292 and -0.23 | -0.214 and -0.262 | 0.0029 and 0.0473 | 0.443 and -0.697 | -1.91 and -1.04
CCOC(=O)[C@H](CC(C)C)NC(=O)CCC1CC(OC(=O)NCc2cccc3ccccc23)CC2(CCCC(COC(=O)NCc3ccccc3)O2)O1 (stereo not given in full) | -0.931 | -0.132 | -0.0479 | -0.195 | -0.559 | -0.152 | -0.282 | -0.0029 | -0.61 | -0.274
C[C@@]1([C@@H](NC(=O)Cc2ccccc2)c2ccc(-c3ccccc3)cc2)C[C@H]1C1CCCCC1 | 0.208 and 0.778 and 1.16 | -2.39 and -1.33 and -0.271 | -0.109 and -0.069 and 0.118 | 1.7 and 1.95 and 1.63 | 1.26 and 1.28 and 0.753 | 0.631 and 1.04 and 0 | 2.22 and 2.04 and -0.493 | 0.292 and 1.37 and 1.17 | -0.288 and -0.307 and 0.775 | 1 and 0.582 and 1.93
